# Screening data (PubChem BioAssay)
# This is one part of a sample in which hits are shown more often than they occur.
# TbPYK inhibitor: T. brucei pyruvate kinase inhibition; TbPYK enzyme, Kinase-Glo Plus ATP luminescence, 45 min; AID 624173; Potency, µM (top dose mostly 76.8 µM), for inactives: at the highest dose activity, negative = inhibition, hits mostly inhibitors; hit rate 0.12% among 410,000; Q57TT1; also: potency is read from the fitted curve at half-maximal effect; % is scaled to controls: 0 for no effect and ±100 for the full control effect; nearly all actives have a fitted effect of over 50% in size
#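 Luminescent Kinase-Glo Plus end-point after 45 min room-temperature reaction of T. brucei pyruvate kinase started with 130 uM ADP (final). Buffer TEA 50 mM pH 7.2 with KCl, MgCl2, BSA, Tween-20; titration-based qHTS with fitted concentration-effect curves.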
# CHX counter: counter-screen hit for Shiga toxin inhibitors, cycloheximide; cell reporter, cycloheximide protein synthesis inhibition counterscreen; max response, %; hit rate 12% among 300,000; AID 2314; in the data active = max response mostly above about 13%, no sharp cut-off; inactive = mostly below about 14%; also: read at 38.3 µM for the half of the compounds with a filed dose; 0% is about no effect
# LmPK inh: LmPK (Leishmania mexicana) enzyme inhibition; Q27686; purified LmPK, Kinase-Glo ATP luminescence, 1 h; Potency, µM (top dose mostly 57.5 µM), inactives show at the top dose activity change, negative = inhibition, most hits filed as inhibitors; hit rate 0.37% among 290,000; also: potency is read from the fitted curve at half-maximal effect; % is scaled to controls: 0 for no effect and ±100 for the full control effect
# Target sequence (Q27686 whole entry, looked up): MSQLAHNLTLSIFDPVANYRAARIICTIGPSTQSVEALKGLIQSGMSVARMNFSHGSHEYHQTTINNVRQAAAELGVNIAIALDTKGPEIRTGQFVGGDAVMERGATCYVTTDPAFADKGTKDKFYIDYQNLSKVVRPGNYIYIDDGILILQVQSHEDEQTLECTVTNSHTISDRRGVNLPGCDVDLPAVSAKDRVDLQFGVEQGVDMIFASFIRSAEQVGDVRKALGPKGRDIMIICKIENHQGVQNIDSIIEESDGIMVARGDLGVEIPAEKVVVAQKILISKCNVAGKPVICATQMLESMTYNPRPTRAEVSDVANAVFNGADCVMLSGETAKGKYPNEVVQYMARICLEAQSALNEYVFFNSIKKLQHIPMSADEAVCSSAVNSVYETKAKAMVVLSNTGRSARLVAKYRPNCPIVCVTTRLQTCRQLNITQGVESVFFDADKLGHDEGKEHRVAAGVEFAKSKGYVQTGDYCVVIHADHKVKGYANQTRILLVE
#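 Screened at intermediate enzyme activity to detect both inhibitors and activators: LmPK at 0.1 nM, with a 0.5 nM enzyme column as activation reference. PEP 0.5 mM, ADP 0.1 mM; ATP detected by luminescence after 1 h.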
# Giardia FBPA inh: blocks Giardia fructose-bisphosphate aldolase activity; purified Giardia FBPA; Potency, µM (series often up to 59.6 µM), without a hit: top-dose activity, negative = inhibition, hits mostly inhibitors; hit rate 0.71% among 290,000; AID 2451; also: potency is read from the fitted curve at half-maximal effect; % is scaled to controls: 0 for no effect and ±100 for the full control effect; nearly all actives have a fitted effect of over 55% in size
#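 Giardia FBPA (40 nM reagent) was preincubated 10 min at RT with compound (up to 57.5 uM final), then substrate plus GAPDH/TPI/NAD/arsenate coupling system with diaphorase/resazurin was added; resorufin fluorescence (525/598 nm) was read after 20 min.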
# RE007 growth inh: less growth of the S. pombe RE007 Vpr strain; hit rate 0.21% among 360,000; AID 651644; Potency, µM (doses to about 92.2 µM), for inactives: top-dose activity change, negative = less growth, usual class: inhibitors; S. pombe RE007 Vpr strain, BacTiter-Glo ATP luminescence, 24 h; active = well fitted falling curve with a large enough effect; inconclusive = small, poorly fitted or top-dose-only effect; inactive = no such curve, though single readings can be large or run the other way; also: potency is read from the fitted curve at half-maximal effect; % is scaled to controls: 0 for no effect and ±100 for the full control effect; nearly all actives have a fitted effect of over 50% in size
#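 Fission yeast strain RE007, carrying one chromosomally integrated HIV-1 vpr copy, was seeded at OD 0.01 in PMG+AL medium with 23 nL pinned compound. After 24 h at 30 °C and 99% humidity, viability was read by BacTiter-Glo luminescence.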
# Shiga toxin inh: inhibitors of Shiga toxin in Vero cells | Vero cells, Shiga toxin protein synthesis inhibition reporter | AID 2315 | hit rate 9.2% among 290,000 | inhibition, % at 38.7 µM; in the data active = inhibition mostly above about 28%, no sharp cut-off; inactive = mostly below about 43%; also: 0% is about no effect
# * = called active by the depositor; ? = inconclusive; nt = no result given; [ ] = dose if it differs, or a comment. Unless noted, calls follow the shape of the dose curve; as a rule, active = well fitted curve in the direction sought with a large enough effect; inconclusive = small, poorly fitted or top-dose-only effect, or another doubt; inactive = no such curve, though single readings can be large; an effect the other way counts as inactive or inconclusive.
SMILES,TbPYK inhibitor,CHX counter,LmPK inh,Giardia FBPA inh,RE007 growth inh,Shiga toxin inh
COc1ccc(C(CNC(=O)CN2C(=O)NC3(CCCC3)C2=O)N(C)C)cc1 (centres undefined),1%,25*,-5%,nt,1%,-21
COC(=O)c1ccccc1S(=O)(=O)N1CCc2nc(COc3ccccc3)c3c(c2C1)CO[C@@H](C)C3,nt,nt,-6%[11.5 µM],6%[12.9 µM],nt,nt
COc1ccc(/C=C/C(=O)NCC2COc3ccccc3O2)cc1OC (centres undefined),3%,8,2%,3%,-4%,12
C#CCn1cc(/C=C2\NC(=O)NC2=O)c2ccccc21,3%,-2,2%,-9%,10%,-3
Nc1ccc2nc(-c3cc(Cl)c(N)c(Cl)c3)[nH]c2c1,-4%,36*,16µM*,-12%,1%,64*
CCCC(C)NC(=O)c1cccc(Oc2ccccc2)c1 (centres undefined),4%,23*,-9%,10%,9%,60*
CCC1=[N+](CC(=O)c2ccc(Br)cc2)CCn2c(C)ccc21,5%,15*,-4%,-3%,-14%,52*
COc1cc(/C=N/NC(=O)c2nc(C)cc(C)n2)ccc1O,-11%,17*,-4%,-4%,4%,48
COc1ccc(OCC(=O)NC(=S)NNC(=O)COc2ccc(Br)cc2Cl)cc1,?,2,0%,-16%,-23%,15
Cc1ccc(-c2nnc(SCC(C)C)n2C)cc1,5%,34*,-3%,nt,-14%,138*
COC(=O)[C@H](CCSC)NC(=O)Cn1cnc2c(NCc3ccccc3)ncnc21,0%,nt,nt,nt,8%,nt
Cc1ccc(S(=O)(=O)c2cn(Cc3ccccc3F)c3cc4c(cc3c2=O)OCO4)cc1,-5%,nt,nt,nt,nt,nt
Cc1cc(C)n(-c2ccc(C(=O)Nc3nc4ccccc4s3)cc2)n1,1%,20*,1%,4%,0%,26
COCCN(CCOC)c1ncnc2c1cnn2-c1ccccc1,-3%,15*,1%,2%,-6%,34*
Cc1ccn(-c2ccc(NC(=O)c3cccs3)cc2)n1,-10%,33*,-17%,-3%,?,82*
c1ccc(OCCSc2nnnn2-c2ccccc2)cc1,-10%,60*,10%,-4%,-1%,55*
CC(C)(C)C1CCc2[nH]c3ccccc3c(=O)c2C1 (centres undefined),-2%,13,-8%,-15%,?,9
Cc1ccc(OCc2cc(C(=O)N(C)CC3CCOCC3)no2)cc1C,-5%,77*,-5%,-9%,1%,133*
O=[N+]([O-])c1ccc(COc2cccnc2)cc1,-3%,41*,7%,-1%,8%,56*
COc1ccccc1CNS(=O)(=O)c1ccc(F)c(C(=O)Nc2cc(Cl)ccc2OC)c1,4%,nt,nt,nt,nt,nt
COc1cc(CNC(C)(C)CO)ccc1OCC(=O)NC(C)(C)C,-4%,-1,1%,2%,9%,19
COc1ccccc1CC(=O)Nc1ncc(C)s1,-4%,1,-5%,16%,-5%,17
Cc1nn(C)c(C)c1CNC(=O)Nc1cccc(Cl)c1,3%,57*,15%,0%,38%,114*
CN(C)S(=O)(=O)c1ccc(-c2csc(N/N=C/c3ccco3)n2)cc1,-7%,19,2%,-9%,-5%,29
CS(=O)(=O)c1ccc2nc(NC(=O)C3CC(=O)N(c4ccc(F)cc4)C3)sc2c1 (centres undefined),-10%,-2,5%,8%,22%,-4
SMILES,TbPYK inhibitor,CHX counter,LmPK inh,Giardia FBPA inh,RE007 growth inh,Shiga toxin inh
CCS(=O)(=O)c1ccc(N=Nc2ccc(O)c3ncccc23)c(OC)c1,-3%,11,-9%,8%,?,18
CCc1ccccc1NC(=O)Cn1c(C(=O)OC)cc2oc(C)cc21,-3%,nt,nt,nt,nt,nt
OCC1CCCN(C(=S)Nc2ccc(Nc3ccccc3)cc2)C1 (centres undefined),-6%,29*,1%,-20%,19%,61*
COc1ccc(-n2c(C)cc(C(=O)CSc3ccc(NC(C)=O)cc3)c2C)cc1,-7%,29*,6%,2%,28%,69*
COc1cc(CNCc2ccccn2)ccc1OCc1ccc(Cl)cc1,-6%,16,0%,19%,7%,36
CN(C)c1nc2sc3c(c2c(=O)n1C)CC(C)(C)OC3,0%,11*,-10%,-3%,0%,44*
COc1ccc(/C=C2\SC(=S)N(CC(=O)Nc3nnc(C)s3)C2=O)cc1,-6%,-2,0%,1%,3%,-10
Oc1c(Br)cc(Br)cc1/C=N/c1nc2c(s1)CCCC2,-8%,nt,nt,nt,?,nt
Cc1cc(C(=O)Nc2nc3c(C)cccc3s2)c(C)o1,0%,19*,0%,14%,-4%,11
NC(Cc1ccc(C(F)(F)F)cc1)c1csc(Nc2cc(Oc3ccccc3)ncn2)n1 (centres undefined),8%,nt,nt,nt,-1%[18.4 µM],nt
CNC(=O)c1ccc(-c2ccc(OC)cc2)s1,-1%,26*,-15%,0%,0%,78*
Cc1cc2c(C)nc(N/N=C/c3ccc(F)cc3)nc2o1,-7%,18*,0%,-28%,2%,25
CC1=C(C(=O)Nc2ccc(Cl)cc2)C(C(C)C)n2nc(SCc3ccc(Cl)cc3)nc2N1 (centres undefined),1%,nt,nt,nt,nt,nt
CC(=O)c1cc(C(=O)Nc2ccc3ccccc3c2)c(C)o1,-4%,-3,-3%,1%,3%,-3
Cc1cc(N2CCCC(C(=O)Nc3cccc4ccccc34)C2)n2ncnc2n1 (centres undefined),5%,2,-1%,3%,?,26
O=C(O)Cc1sc(Nc2ccccc2)nc1-c1ccccc1,-1%,nt,nt,nt,nt,nt
CCOC(=O)c1c(NC(C)=O)sc(C(=O)NC2CCCC2)c1C,-2%,-6,-1%,11%,10%,-7
CCn1c(C(=O)NCc2ccccc2OC)cc2sccc21,4%,nt,nt,nt,nt,nt
Cc1ccc(S(=O)(=O)NC(=NC2CCCCC2)c2ccc(Cl)cc2)cc1,4%,-13,3%,12%,9%,6
CCOC(=O)c1csc(NC(=O)c2ccccc2)n1,2%,49*,-1%,0%,4%,129*
CC1(c2ccccc2)NC(=O)N(CC(=O)Nc2ccc(N3CCOCC3)cc2)C1=O (centres undefined),5%,nt,nt,nt,5%,nt
CC1CC(C)(C)Nc2ccc(N=O)cc21 (centres undefined),-3%,51*,-5%,?,-27%,79*
O=C(/C=C/Nc1nccs1)C(F)(F)Cl,-8%,35*,-1%,-8%,9%,102*
COc1ccc(NS(=O)(=O)c2cc([N+](=O)[O-])ccc2N/N=C/c2c(C)[nH]c3ccccc23)cc1,-4%,nt,nt,nt,2%,nt
